# From PubChem BioAssay (NCATS)
# The source made the active and inactive calls. The call rests on the fitted dose curve.
# Assay: Cell Proliferation Assay Versus the ED40515 IL2 Dependent ATL cell lines (AID 1053195)
# Conditions: ED40515 IL2-dependent ATL cells
# Text: Adult T-cell leukemia (ATL) develops in individuals infected with human T-cell lymphotropic virus-1 (HTLV-1). Clinically, ATL is subclassified into four subtypes: smoldering, chronic, lymphomatous, and acute. Two autocrine loops (IL-2/IL-2Ralpha and IL-15/IL-15Ralpha) and one paracrine stimulation loop that involves IL-9 expression by ATL cells and IL-9Ralpha expression on monocytes are required to maintain viability and proliferation in the smoldering and chronic forms of the disease. These assays examined the differential response profiles for the MIPE library of approved and investigational drugs versus an IL2 dependent and independent matched ATL cell line, with the current submission examining the differential response profiles for drugs on an IL2 dependent matched ATL cell line.
# Plate log growing ED40515 +IL2 cells: 1000cells/ well in 5uL phenol red free RPMI +5% FBS +1x p/s, Glutamine using 1536 well white griener tissue culture plates and multidrop cassette acoustic dispensing Columns 1 and 3 DMSO Columns 2 and 4, 9.2 uM Bortezomib Incubate 48 hours for celltiter glo 37C with 5%CO2 and 95% humidity with low evaporation lids Dispense 3 uL per well of cell titer glo with multidrop Incubate for 15 minutes at RT Read on VL/2 using Luminesence Wheel (Filter A)
row,Compound,Potency
1,Cc1csc(NC(=O)c2sc3nc4c(c(C(F)(F)F)c3c2N)CCC4)n1,18.7 µM (active)
2,COc1c(Cl)cc2c([nH]c3cnccc32)c1NC(=O)c1cccnc1C,33.2 µM (active)
3,CCCS(=O)(=O)Nc1ccc(F)c(C(=O)c2c[nH]c3ncc(-c4ccc(Cl)cc4)cc23)c1F,20.9 µM (active)
4,CC(c1cc2ccccc2s1)N(O)C(N)=O (stereo not given),67.9 µM (active)
5,O=C1[C@H](Cc2ccc(O)cc2)N2C(=O)CCN(C(=O)NCc3ccccc3)[C@H]2CN1Cc1cccc2ccccc12,8.33 µM (active)
6,COCC(=O)NCC=Cc1ccc2ncnc(Nc3ccc(Oc4ccc(C)nc4)c(C)c3)c2c1,4.69 µM (active)
7,COc1ccccc1[C@H](c1cccc2ccccc12)[C@@](C)(C#N)C(=O)N1CCC(c2cccc(C(F)(F)F)c2)CC1,2.64 µM (active)
8,N#Cc1ccc(C(c2ccc(C#N)cc2)n2cncn2)cc1,10.5 µM (active)
9,Cn1cnc2c(F)c(Nc3ccc(Br)cc3Cl)c(C(=O)NOCCO)cc21,16.6 µM (active)
10,C[C@]1(c2nc3c(C(N)=O)cccc3[nH]2)CCCN1,16.6 µM (active)
11,COc1ccc2nc(S(=O)Cc3ncc(C)c(OC)c3C)[nH]c2c1 (stereo not given),23.5 µM (active)
12,COc1ccc(CC2=NN3C([C@@H](CCc4ccccc4)[C@@H](C)O)=NC(C)C3C(=O)N2)cc1OC (stereo not given in full),10.5 µM (active)
13,Nc1nccc(-c2ccc3noc(-c4ccc(Cl)cc4)c3c2)n1,23.5 µM (active)
14,OCCn1cc(-c2cnc3nnn(Cc4ccc5ncccc5c4)c3n2)cn1,18.7 µM (active)
15,Nc1cccc(S(=O)(=O)N2CCCN(S(=O)(=O)c3ccc4c(c3)OCCO4)CC2)c1,16.6 µM (active)
16,Nc1nc2[nH]cc(CCc3ccc(C(=O)N[C@@H](CCC(=O)O)C(=O)O)cc3)c2c(=O)[nH]1,0.0296 µM (active)
17,O=C(O)[C@@H](c1ccc(OCc2ccc3ccccc3n2)cc1)C1CCCC1,26.4 µM (active)
18,Cc1cc([C@@H](C)Nc2ccccc2C(=O)O)c2nc(N3CCOCC3)cc(=O)n2c1,1.05 µM (active)
19,Oc1cccc(-c2nc(N3CCOCC3)c3oc4ncccc4c3n2)c1,0.743 µM (active)
20,CN(C(=O)c1ccc(F)cc1C(F)(F)F)C1CCN(c2nnc(-c3ccnn3C)c3ccccc23)CC1,2.96 µM (active)

row,Compound,Potency
1,CS(=O)(=O)c1cccc(CNc2nc(Nc3ccc4c(c3)CCC(=O)N4)ncc2C(F)(F)F)c1,3.32 µM (active)
2,OC[C@H](Cc1ccccc1)Nc1nc(Oc2ccc3c(c2)CCC3)nc2c1ncn2Cc1ccc(-c2ccccc2)cc1,13.2 µM (active)
3,Clc1ccc(Nc2nnc(Cc3ccncc3)c3ccccc23)cc1,37.2 µM (active)
4,Cc1cc(SCc2sc(-c3ccc(C(F)(F)F)cc3)nc2C)ccc1OCC(=O)O,26.4 µM (active)
5,O=C(Nc1ccc(F)c(C(F)(F)F)c1)Nc1nnc(-c2ccncc2)s1,0.935 µM (active)
6,O=c1ncn2nc(Sc3ccc(F)cc3F)ccc2c1-c1c(Cl)cccc1Cl,16.6 µM (active)
7,O=C(Nc1nc2ccccc2n1CCN1CCOCC1)c1cccc([N+](=O)[O-])c1,10.5 µM (active)
8,Cc1c(CCOc2ccc(C(=O)O)cc2)c2cc(Cl)ccc2n1C(c1ccccc1)c1ccccc1,23.5 µM (active)
9,CC[C@H](Nc1ncnc2nc[nH]c12)c1nc2cccc(F)c2c(=O)n1-c1ccccc1,5.9 µM (active)
10,CC(C)(N)C(=O)N[C@H](COCc1ccccc1)C(=O)N1CCC2(CC1)CN(S(C)(=O)=O)c1ccccc12,11.8 µM (active)
11,Cc1c(C)c2c(c(C)c1O)CCC(C)(COc1ccc(CC3SC(=O)NC3=O)cc1)O2 (stereo not given),16.6 µM (active)
12,COc1ccc(C2=N[C@H](c3ccc(Cl)cc3)[C@H](c3ccc(Cl)cc3)N2C(=O)N2CCNC(=O)C2)c(OC(C)C)c1,20.9 µM (active)
13,CC(C)c1onc(-c2c(Cl)cccc2Cl)c1COc1ccc(/C=C/c2cccc(C(=O)O)c2)c(Cl)c1,20.9 µM (active)
14,C[C@@H]1CN(Cc2ccc(F)cc2)[C@@H](C)CN1C(=O)c1cc2c(C(=O)C(=O)N(C)C)cn(C)c2cc1Cl,16.6 µM (active)
15,CCN(CC)CCCC(C)Nc1nc(C)cc(Nc2ccc3nc(C)cc(N)c3c2)n1 (stereo not given),18.7 µM (active)
16,CS(=O)(=O)c1ccc(C(=O)Nc2ccc(Cl)c(-c3ccccn3)c2)c(Cl)c1,13.2 µM (active)
17,O=S(=O)(N=Cc1c(O)ccc2ccccc12)c1cccs1,20.9 µM (active)
18,Cc1cnc(Nc2ccc(OCCN3CCCC3)cc2)nc1Nc1cccc(S(=O)(=O)NC(C)(C)C)c1,20.9 µM (active)
19,COc1nc(-c2ccc3c(c2)OCO3)n(-c2ccc(NC(=O)CSc3ccccc3)cc2)n1,20.9 µM (active)
20,O=C(OCC#CCSc1nnc(-c2ccc3ccccc3c2)o1)c1cc2ccccc2s1,11.8 µM (active)
